Our source for the max activity values is PubChem BioAssay AID1259418 (Broad Institute, 2018).

Among all 3,400 compounds or so, about 840 (25%) were called active. Inconclusive results (about 11%) are left out. These entries were drawn from the full list. Entries with a potency or affinity are not part of this list. A number with no mark means an inactive call.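 The calls were made as follows: active = fitted half-maximal concentration of signal decrease at or below twice the sample's top tested concentration; inconclusive = flat curve between -70 and -30 percent, or poor fit; inactive = flat within 30 percent, signal rise, or potency above limit.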

This assay in a line: T. gondii growth inhibition with IFN-gamma, dose response, cell-based, ME49Luc, HeLa, luciferase, 72 h (AID 1259418). The note with it: T. gondii ME49Luc in IFN-y HeLa, stronger effect = lower value, -100% = high-dose IFN-γ control wells; at 19.5 µM unless noted.
On to `Cc1ccc(C)c(-c2coc(-c3ccc(NC(=O)C4CCCCC4)cc3)n2)c1`, for which the max activity is 10.4% [at 10 µM]. The value for `Cc1ccc(-c2nc(Cn3nnc(-c4nc(-c5ccccc5C)no4)c3C)c(C)o2)cc1` was 15.4% [at 0.16 µM]; that for `Cc1nc(CCNC(=O)C2CCN(S(=O)(=O)c3ccc(Cl)s3)CC2)cs1` was -9.13%; that for `O=S(=O)(c1cccs1)N1CCC2(CC1)NCCN=C2NCc1ccc(F)c(Cl)c1` was -41.7%. With `Cc1cccc(CNC2=NCCNC23CCN(S(=O)(=O)c2cccs2)CC3)c1`, the max activity was 13.8%. The value for `O=S(=O)(c1cccs1)N1CCC2(CC1)NCCN=C2NCc1cc(F)cc(F)c1` was 10.2% [at 0.16 µM]; that for `Cc1ccc(CNC2=NCCNC23CCN(S(=O)(=O)c2cccs2)CC3)cc1` was 17.3% [at 10 µM]. The value for `CCCC(=O)Nc1ccc(-c2nc(-c3ccccc3)co2)cc1` was 72.8% [at 10 µM]; that for `Cc1nc(CCNC(=O)C2CCN(S(=O)(=O)c3ccc(CC(C)C)cc3)CC2)cs1` was -7.19% [at 1.35 µM]; that for `Cc1cc(C)cc(S(=O)(=O)N2CCC(C(=O)NCCc3csc(-c4ccccc4)n3)CC2)c1` was 16.8% [at 10 µM].

Consider `O=C(NCCc1csc(-c2ccccc2)n1)C1CCN(S(=O)(=O)c2cccc(F)c2)CC1`, for which the max activity was 8.1% [at 5 µM]. In the case of `O=C(NCCc1csc(-c2ccccc2)n1)C1CCN(S(=O)(=O)c2ccccc2)CC1` it was 11.6% [at 10 µM]; in that of `Cc1ccc(S(=O)(=O)N2CCC(C(=O)NCCc3csc(-c4ccccc4)n3)CC2)cc1`, 5.41% [at 5 µM]; in that of `O=C(NCCc1csc(-c2ccccc2)n1)C1CCN(S(=O)(=O)c2cccs2)CC1`, 11.2% [at 0.16 µM]. With `CCOc1ccc(S(=O)(=O)N2CCC(C(=O)NCCc3csc(-c4ccccc4)n3)CC2)cc1`, the max activity was 21.5% [at 5 µM]. The value for `Cc1nc(CCNC(=O)C2CCN(S(=O)(=O)c3ccc(Cl)cc3)CC2)cs1` was -9.1% [at 0.35 µM]; that for `COC(=O)c1sccc1S(=O)(=O)N[C@@H]1CC[C@@H](N)C1` was 17.5%.

As to `CCc1c(C)sc2c1CCN(Cc1nc(-c3cccc(Cl)c3)oc1C)C2c1ccccc1` (stereo unspecified), the max activity was 7.75% [at 0.68 µM].

For `COc1cccc(-c2nc3c(s2)CN(S(=O)(=O)c2ccc(CC(C)C)cc2)CC3)c1`, the max activity is 8.23% [at 2.6 µM]. The value for `CCc1ccccc1Nc1nc(-c2ccc(OC)cc2)nc2ccccc12` was -9.45% [at 0.16 µM]; that for `COc1ccccc1-c1nc(Cn2nnc(-c3nc(-c4ccccc4)no3)c2C)c(C)o1` was -9.24% [at 1.35 µM]. In the case of `Cc1cccc(C2=NC3(CCN(Cc4ccccc4C)CC3)NC2=O)c1` it was 12% [at 0.16 µM]. For the molecule `O=C(Cc1ccc(F)cc1)Nc1ccc(-c2nc(-c3ccccc3)co2)cc1`, the max activity was 4.13% [at 5 µM]. In the case of `COc1ccc(-c2nc(Nc3ccc(C)cc3Cl)c3ccccc3n2)cc1` it was -11.8% [at 2.6 µM]. The value for `NC(=O)C1(N2CCCCC2)CCN(c2ncc(NC(=O)c3ccccc3F)cc2C(=O)O)CC1` was 15.7% [at 2.6 µM].

As for `CCCc1ccc(S(=O)(=O)N2CCc3nc(-c4cccc(OC)c4)sc3C2)cc1`, the max activity is -6.99% [at 2.6 µM]. The value for `COc1cc(OC)cc(C(=O)N2CCC3(CC2)Nc2ccc(C)c(C)c2-n2cccc23)c1` was -13.1% [at 0.35 µM]. `O=C(NCCc1csc(-c2ccccc2)n1)C1CCN(C(=O)Cc2ccc(Cl)cc2)CC1`: the max activity was 8.14%. As for `COc1cccc(CC(=O)N2CCC(C(=O)NCCc3csc(-c4ccccc4)n3)CC2)c1`, the max activity is 8.89% [at 10 µM]. The value for `COc1ccc(-c2nc3c([nH]2)c(=O)n(C)c(=O)n3C)cc1OC` was 40.8% [at 0.35 µM]. With `Cc1ccc(CCNC(=O)CCC2Nc3c4ccccc4nc(=S)n3C2=O)cc1` (stereo unspecified), the max activity is 13.4% [at 10 µM]. Regarding `CN(C)CC(=O)N1C[C@@H]2N[C@H](C1)C2c1ccc(C2=CCCCC2)cc1` (stereo partly specified), the max activity was 18.8% [at 9 µM]. The value for `COc1cccc(S(=O)(=O)N2CC[C@@H]3[C@H](CO)Nc4ccc(C5=CCCCC5)cc4[C@@H]32)c1` was 8.73% [at 10 µM]; that for `Cc1nc(CCNC(=O)[C@H]2CCCN2S(=O)(=O)c2cccs2)cs1` was 7.39% [at 0.16 µM]; that for `O=C(NCCCN1CCC(N2CCCCC2)CC1)c1nnc2ccc(-c3ccccc3)nn12` was 16.2% [at 0.16 µM]. The value for `Cc1cccc(C(=O)N2CCC3(CC2)Nc2ccc(C)c(C)c2-n2cccc23)c1` was 11.2% [at 0.68 µM]; that for `Cc1oc(-c2ccccc2)nc1Cn1nnc(-c2nc(-c3ccc4c(c3)OCO4)no2)c1C` was 8.48% [at 10 µM]. Regarding `COc1cccc(CN2CCc3nc(SCc4nc(-c5ccccc5)oc4C)[nH]c(=O)c3C2)c1`, the max activity was 24.2% [at 2.6 µM]. Regarding `COc1ccc(-c2nc(NCC3CCN(Cc4cccc(C)c4)CC3)c3ccccc3n2)cc1`, the max activity was -18.6% [at 2.6 µM]. Turning to `COc1ccc(-c2nc(NCC3CCN(Cc4cccc(Cl)c4)CC3)c3ccccc3n2)cc1`, the max activity is -31.6% [at 10 µM]. Take `O=S(=O)(Cc1ccccc1)N1CC2CN(Cc3cccc(Cl)c3)CC2C1` (stereo unspecified): the max activity is 9.94%. The value for `COc1cccc(CNC(=O)N2CCc3nc(-c4ccccc4)sc3C2)c1` was -15% [at 5 µM]; that for `COCCC(=O)c1cc2c(s1)CCN2Cc1cccnc1` was 26.4%; that for `Cc1ccccc1S(=O)(=O)N1CCCCN2[C@H](CO)[C@H](c3ccc(C#CCN(C)C)cc3)[C@H]2C1` was 23.7%. Take `Cc1ccccc1S(=O)(=O)N1CCCCN2[C@H](CO)[C@H](c3ccc(C#CCN(C)C)cc3)[C@@H]2C1`: the max activity was -17.9%. In the case of `Cc1cccc(N2CCN(c3nc(-c4ccc(Cl)cc4)nc4ccccc34)CC2)c1C` it was 10.6%.
